G9a inh – inhibitors of human histone lysine methyltransferase G9a | G9a H3K9 monomethylation, AlphaScreen, 2 h | 350,000 compounds, 8.8% hits | Potency, µM (titrated, usually from 102 µM), for inactives: at the top dose activity, negative = inhibition, actives largely listed as inhibitors | Q96KQ7; also: % is scaled to controls: 0 for no effect and ±100 for the full control effect; nearly all actives have a fitted effect of over 75% in size
Target sequence (Q96KQ7 913-1193 limits assumed): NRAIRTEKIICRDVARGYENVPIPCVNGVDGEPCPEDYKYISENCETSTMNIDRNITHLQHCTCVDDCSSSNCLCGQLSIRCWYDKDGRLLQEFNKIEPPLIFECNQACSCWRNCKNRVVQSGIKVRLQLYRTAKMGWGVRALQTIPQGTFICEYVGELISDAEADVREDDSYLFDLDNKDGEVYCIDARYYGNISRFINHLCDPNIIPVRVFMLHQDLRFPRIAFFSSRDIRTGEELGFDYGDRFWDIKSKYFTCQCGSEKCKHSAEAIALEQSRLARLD
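Step 1: enzyme (final 20 nM) with compound, 15 min RT. Step 2: substrate peptide 500 nM and SAM 20 uM, 2 h RT. Step 3: anti-H3K9me1 antibody and AlphaScreen beads, 10 min, then plate read.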
BAZ2B block – blocks human BAZ2B; Q9UIF8; AlphaScreen BAZ2B-H3K14Ac peptide displacement; Potency, µM (doses to about 114 µM), without a hit: at the top dose activity change, negative = inhibition, most hits filed as inhibitors; 360,000 compounds, 4.4% hits; AID 504333; also: % is scaled to controls: 0 for no effect and ±100 for the full control effect; nearly all actives have a fitted effect of over 60% in size
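Compounds, titrated to a top concentration of 110 uM, were incubated 30 min at room temperature with preformed BAZ2B/acetyl-K14 H3 peptide complex (50 nM each). Proximity signal was measured by AlphaScreen after 20 min with beads.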
HP1b chromo inh – HP1-beta chromodomain-methylated histone interaction inhibition; P83916; AlphaScreen HP1-beta / biotin-H3K9me3 peptide binding; Potency, µM (doses to about 114 µM), without a hit: at the top dose activity change, negative = inhibition, actives largely listed as inhibitors; 390,000 compounds, 0.56% hits; AID 540317; also: nearly all actives have a fitted effect of over 70% in size
Target sequence (P83916 whole entry, looked up): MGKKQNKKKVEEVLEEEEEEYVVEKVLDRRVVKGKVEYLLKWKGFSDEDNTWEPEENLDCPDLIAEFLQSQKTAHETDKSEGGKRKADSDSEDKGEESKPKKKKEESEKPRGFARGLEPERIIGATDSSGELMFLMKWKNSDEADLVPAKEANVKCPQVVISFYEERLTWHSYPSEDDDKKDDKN
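AlphaScreen: HP1-beta (50 nM) preformed 30 min with biotin-H3(1-18)K9me3 peptide (50 nM) in PBS pH 7.4, 0.01% Tween-20. Compound added for 30 min at RT, then streptavidin donor/nickel chelate acceptor beads (10 ug/mL) for 30 min.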
L3MBTL1 inh – blocks human L3MBTL1; AlphaScreen L3MBTL1–H3K9me1 peptide binding; Potency, µM (top dose mostly 57.1 µM), without a hit: top-dose activity, negative = inhibition, actives largely listed as inhibitors; 230,000 compounds, 0.66% hits; also: % is scaled to controls: 0 for no effect and ±100 for the full control effect; nearly all actives have a fitted effect of over 60% in size
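AlphaScreen proximity signal between nickel-chelate acceptor and streptavidin donor beads (final 10 ug/mL) reports binding of 50 nM L3MBTL1 to 75 nM biotin-H3 K9me1 peptide; complex incubated with compounds 30 min at room temperature; cefsulodin titration as control.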
JMJD2A Tudor inh – JMJD2A Tudor domain (human) inhibition | O75164 | AlphaScreen JMJD2A-Tudor / H3K4me3 peptide binding | Potency, µM (highest dose often 114 µM), inactives show top-dose activity change, negative = inhibition, usual class: inhibitors | 390,000 compounds, 4.4% hits | AID 504339; also: % is scaled to controls: 0 for no effect and ±100 for the full control effect; nearly all actives have a fitted effect of over 50% in size
GLS inh – inhibitors of human glutaminase (GLS); Potency, µM (doses to about 45.5 µM), for inactives: at the top dose activity change, negative = inhibition, actives largely listed as inhibitors; GLS enzymatic activity, qHTS titration; AID 624170; O94925; 410,000 compounds, 0.21% hits; also: % is scaled to controls: 0 for no effect and ±100 for the full control effect
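Read-out is an Amplex red fluorescence increase coupled through glutamate oxidase and HRP, measured before and after 30 min room-temperature incubation. hKGA is in 45 mM KH2PO4 (pH 8.2) with 0.02% Tween-20; glutamine added as 1mM solution.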
* hit, by the source's call; ? = inconclusive; . = no result shown; [ ] = another dose, or the depositor's remark. Most compounds without a hit are left out; they make up all but 10% or so of the library. Calls follow the shape of the dose curve; as a rule, active = well fitted curve in the direction sought with a large enough effect; inconclusive = small, poorly fitted or top-dose-only effect, or another doubt; inactive = no such curve, though single readings can be large; an effect the other way counts as inactive or inconclusive. Potency is read from the fitted curve at half-maximal effect.

SMILES	G9a inh	BAZ2B block	HP1b chromo inh	L3MBTL1 inh	JMJD2A Tudor inh	GLS inh
CCOC(=O)N1CCc2c(sc(NCc3ccc(N(C)C)cc3)c2C(=O)Nc2ccccc2OCC)C1	3.2µM*	8.9µM*	?	.	13µM*	18%
CCOc1ccc(C(Nc2cccnc2)c2cc(Cl)c3cccnc3c2O)cc1 (stereo not given)	.	45µM*	?	?	40µM*	-8%
O=C(NCCCCNC(=O)c1ccc(Br)cc1)c1ccc(Br)cc1	0%	2%	64%	.	-11%	-5%
CCCOc1ccc(CNC(=O)c2oc3ccc4c(c3c2C)C(=O)CC(C)(CC)O4)cc1 (stereo not given)	-26%[59 µM]	-7%	18%	.	-12%	12%
CCCSCCCNC(=O)C1CCCN(c2nn3cc(-c4ccc(OC)cc4)nc3s2)C1 (stereo not given)	?	-14%	0%	.	-32%	2%
Cc1ccc(/C=C/c2onc(C)c2S(=O)(=O)N2CCC(C(=O)NCc3ccc(C)o3)CC2)cc1	1%[59 µM]	-17%	4%[57 µM]	.	-26%	-7%
CCOc1ccc(C(=O)NCC(=O)OCC(=O)c2ccc3c(c2)-c2ccccc2C3)cc1	71µM*	13%	55%	-7%	-4%	-8%
CCCCC(=O)Nc1sc2c(c1C#N)CC(C)(C)OC2	13%	9%	10%	11%	45µM*	?
Clc1ccc(Sc2ccccn2)cc1	.	66%	54%	54%	4%	-7%
COC(=O)c1ccc(CN2C(=O)c3ccccc3C2=O)cc1	19%	5%	45%	5%	6%	1%
CC1CN(C(=S)NC(=O)c2cccc([N+](=O)[O-])c2)CC(C)O1 (stereo not given)	14µM*	-26%	21%	0%	?	-5%
O=C(O)c1cc(-c2ccc(/C=N/Nc3ccc(Cl)cc3)o2)ccc1Cl	?	-34%	-2%	-10%	?	0%
Cc1ccc(C(=O)c2cn(Cc3ccccc3)c3cc4c(cc3c2=O)OCCO4)cc1	-44%[59 µM]	-2%	46%	.	-33%	0%
Cc1cc(C)nc(SCC(=O)c2ccc([N+](=O)[O-])cc2)n1	?	-36%	-33%	-12%	79µM*	-6%
Cc1cc(C(=O)CSc2nc(N)cc(N)n2)c(C)n1-c1cccc(F)c1	-18%[59 µM]	?	?	-16%	28µM*	7%
O=C(Nc1ccc(Oc2ccccc2)cc1)C1CCCO1 (stereo not given)	-6%[59 µM]	7%	-2%	-9%	100µM*	1%
CCN(CC)CCC(c1cc(OC)c(OC)c(OC)c1)c1c(OC)cc(OC)c2c1OC(=O)CC2c1ccc(N(C)C)cc1 (stereo not given)	.	.	-33%	.	32µM*	.
CN1C(=O)/C(=C/c2ccccc2OCc2ccc(C(=O)O)cc2)NC1=S	?	?	22%	-7%	?	20%
COC(=O)c1ccc(CN(Cc2ccc(OC)c(OC)c2)S(=O)(=O)c2ccc(F)c(C(=O)Nc3cc(C)ccc3C)c2)cc1	-21%[59 µM]	-9%	35%	.	-11%	10%
O=[N+]([O-])c1ccccc1CN1CCN(Cc2ccccn2)CC1	4µM*	50µM*	-10%	.	0.79µM*	0%
COc1ccccc1OCCCOc1cccc(/C=C2\SC(=O)NC2=O)c1	-1%[0.501 µM]	79µM*	-2%	0%[2.29 µM]	22µM*	?
O=C(O)C(=O)/C(=C\c1ccccc1)c1ccc2ccccc2n1	79µM*	1%	35%	.	?	-4%
CSc1ccccc1OCc1cc(C(=O)N(C)Cc2nonc2C)no1	14%	-1%	23%	.	-5%	3%
CN1CCN(C(=O)c2ccc3c(=O)n(Cc4ccc(Cl)cc4)c(=S)[nH]c3c2)CC1	45µM*	-20%	25%	3%	-32%	?
